Measured values as given in PubChem BioAssay (NCI).
This is part of a sample that, as a whole, favours compounds with a hit. Of some 83,000 tested, about 20% had one in any assay.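 Activity criterion: percent growth below 10, measured after cells in 96-well plates were exposed to a single compound concentration for 48 hours.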 Values without a mark were called inactive. Calls of active or inactive are those of the source.

What follows are compounds tested on SK-MEL-2 melanoma (assay: NCI-60 one-dose screen, 48 h (100 = growth as untreated, 0 = no growth, -100 = all killed)). Conditions: 10 µM unless noted.
`CC(C)(C)c1[nH]nc2c1C(c1cc3ccccc3[nH]c1=O)Nc1cc(C(=O)OCc3ccccc3)ccc1N2` (configuration not stated) showed a growth of 67%.
`COc1ccc2nc(-c3c(-c4ccccc4)nc4ncccn34)[nH]c2c1` showed a growth of 113%.
With `O=C1NC(=Nc2ccc(S(=O)(=O)Nc3nccs3)cc2)S/C1=C\c1coc2ccccc2c1=O` the growth was 133%.
`CC(C)=CCC[C@](C)(O)[C@H]1CC[C@]2(C)[C@@H]1CC[C@@H]1[C@@]3(C)C/C(=C/c4ccc(Br)cc4)C(=O)C(C)(C)[C@@H]3CC[C@]12C` gave a growth of 113%.
`O=c1c2sc3ncc(Br)cc3c2ncn1-c1cccc(Cl)c1` showed a growth of 96.3%.
For `O=Cc1nc2ccccc2[nH]1`, the growth was 101%.
`CCc1ccc(-c2ccc(Nc3ccccc3)nn2)cc1S(N)(=O)=O` gave a growth of 78.9%.
`COc1ccc(-c2nc3ccccn3c2-c2nc3ccc(Cl)cc3[nH]2)cc1` gave a growth of 97.5%.
For `Cn1cc(-c2nc(-c3c[nH]c4ncccc34)cs2)c2ccccc21`, the growth was 87%.
For `COc1ccc2c(c1)C/C(=C\c1cc(-c3ccc4c(c3)OCO4)n[nH]1)C2=O`, the growth was 128%.
With `Nc1ccc(Br)cn1` the growth was 98.8%.
With `Cc1nn(-c2ccc(Br)cc2)c2nc3[nH]c(=O)[nH]c(=O)c3nc12` the growth was 111%.
`Cn1cc(-c2csc(-c3cn(C(=O)OC(C)(C)C)c4ccccc34)n2)c2cccnc21` gave a growth of 66.3%.
`CC(C)(C)c1ccc(OCCCCCCCN2CCNCC2)cc1` showed a growth of 103%.
In the case of `Nc1ccc(Cl)cn1`, the growth is reported as 107%.
In the case of `Cc1ccc(-c2nc([P+](c3ccccc3)(c3ccccc3)c3ccccc3)c(N3CCOCC3)o2)cc1`, the growth is reported as -18.7% (active).
`c1ccc2[nH]c(-c3cc(-c4ccc5c(c4)OCO5)n[nH]3)nc2c1` gave a growth of 41%.
Work on `Nc1c(C(=O)Nc2cccc(Br)c2)sc2nc3c(cc12)C(=O)CCC3` yielded a growth of 30.8%.
Work on `COc1cccc(NC(=O)c2sc3nc4c(cc3c2N)C(=O)CCC4)c1` yielded a growth of 25.3%.
Work on `C=C(C)[C@@H]1CC[C@]2(C)[C@H](CC=C3[C@@H]4CC(C)(C)CC[C@]4(C=O)CC[C@]32C)[C@@]1(C)CCCN` yielded a growth of 109%.
Compound `CC(C)(C)c1cc(-n2c(-c3ccc(Cl)cc3)nc3cc(C(=O)Nc4ccc(Cl)cc4)ccc32)n[nH]1` has a growth of 75.8%.
`O=c1c(CNc2ccc(S(=O)(=O)Nc3nccs3)cc2)coc2ccccc12` was tested, and the growth was 98.1%.
`COc1cc(-c2cc(-c3nc4ccc(F)cc4[nH]3)[nH]n2)cc(OC)c1OC` was tested, and the growth was 17.5%.
`Fc1ccc2nc(-c3cc(-c4ccc5c(c4)OCO5)n[nH]3)[nH]c2c1` showed a growth of 42.7%.
In the case of `O=c1c(CNc2ccc(S(=O)(=O)Nc3ncccn3)cc2)coc2ccccc12`, the growth is reported as 95.9%.
With `COc1ccc(-c2cc(/C=C/C(=O)c3ccc(N)cc3)[nH]n2)cc1` the growth was 22.4%.
`COC(=O)[C@]12CC[C@@H](C(=O)/C=C/c3cccnc3)[C@@H]1[C@H]1CC[C@@H]3[C@@]4(C)C/C(=C/c5cccnc5)C(=O)C(C)(C)[C@@H]4CC[C@@]3(C)[C@]1(C)CC2` was tested, and the growth was -61.1% (active).
`NC1(N)C=CC2=C(C=C1)C1(N)C3=C(C=CC(N)(N)C=C3)N2C2(N)C3=C(C=CC(N)(N)C=C3)N1C1=C2C=CC(N)(N)C=C1` showed a growth of 103%.
`CCCCC(=O)OC1CCCCC1C` (configuration not stated) showed a growth of 111%.
`COc1ccc(/C=C/C(=O)NCCO)cc1` showed a growth of 103%.
`COc1ccc2c(c1)C/C(=C\c1cc(-c3cc(OC)c(OC)c(OC)c3)n[nH]1)C2=O` showed a growth of 94.7%.
Compound `COc1ccc(NC(=O)c2ccc3c(c2)nc(-c2cc4ccccc4[nH]c2=O)n3-c2cc(C(C)(C)C)[nH]n2)cc1` has a growth of 99.7%.
`COc1ccc2nc(-c3cc(-c4cc(OC)c(OC)c(OC)c4)n[nH]3)[nH]c2c1` was tested, and the growth was -29.9% (active).
For `Nc1nc2c(c(=O)[nH]1)C(c1ccc3c(c1)OCO3)C=C(C(=O)O)N2` (configuration not stated), the growth was 116%.
With `COc1ccc(-c2cc(/C=C/C(=O)c3ccc(OC)c(OC)c3)[nH]n2)cc1` the growth was 69.2%.
With `COc1cc2c(cc1OC)C(=O)/C(=C/c1cc(-c3ccc4c(c3)OCO4)n[nH]1)C2` the growth was 81.3%.
In the case of `COc1cc(-c2cc(-c3nc4ccccc4[nH]3)[nH]n2)cc(OC)c1OC`, the growth is reported as 47.4%.
